Bioassay records as filed in PubChem.
DT40 TDP1 CPT = qHTS for Inhibitors of human tyrosyl-DNA phosphodiesterase 1 (TDP1): qHTS in cells in presence of CPT. actives 12% (n = 420,000). Potency, µM (titrated, usually from 46.2 µM), inactives show at the top dose activity change, negative = growth inhibition, most hits filed as inhibitors. chicken DT40 Tdp1-/-;hTDP1 cells + 20 nM CPT, ATP luminescence, 48 h. AID 686979, 2013; further: potency means the concentration at half of the fitted maximal effect; nearly all actives have a fitted effect of over 55% in size
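Cell growth measured by CellTiter-Glo luminescence after a minimum 48 h, 37 C compound exposure with 20 nM CPT in Tdp1-knockout DT40 cells stably expressing hTDP1, seeded 400/well; qHTS titration format.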
HT1080 IDH1KD tx = qHTS for induction of synthetic lethality in tumor cells producing 2HG: qHTS for the HT-1080-IDH1KD cell line; HT-1080 IDH1 knockdown viability, ATP luminescence, 48 h; Potency, µM (series often up to 46.1 µM), for inactives: top-dose activity, negative = toxicity, actives largely listed as cytotoxic; actives 2% (n = 360,000);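 further: potency means the concentration at half of the fitted maximal effect; 0% = DMSO wells and -100% = cell-free medium wells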
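IDH1KD HT-1080 cells, 750/well, RPMI + 5% FBS; compound pinned after 2 h settling; 48 h, 37 °C; CellTiter-Glo luminescence; % activity normalised to DMSO and no-cell wells; curves fitted, classed by r2 and efficacy.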
HT1080-NT tox = qHTS for induction of synthetic lethality in tumor cells producing 2HG: qHTS for the HT-1080-NT fibrosarcoma cell line | HT-1080-NT fibrosarcoma viability, CellTiter-Glo ATP luminescence, 48 h | Potency, µM (top dose mostly 46.1 µM), for inactives: at the top dose activity, negative = less viability, actives largely listed as cytotoxic | actives 1.6% (n = 360,000);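 further: NT is the 2HG producing partner of a matched IDH1 knockdown line; potency means the concentration at half of the fitted maximal effect; 0% = DMSO-treated cells and -100% = media-only wells without cells; nearly all actives have a fitted effect of over 55% in size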
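Luminescent CellTiter-Glo readout after 48 hours of compound exposure at 37 degrees C defined viability of HT-1080-NT cells. Activity was normalized to DMSO wells and cell-free media wells; concentration-response curves were fitted and assigned curve classes.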
TDP1 cell noCPT = qHTS for Inhibitors of human tyrosyl-DNA phosphodiesterase 1 (TDP1): qHTS in cells in absence of CPT | AID 686978, 2013 | DT40 Tdp1-/- hTDP1 cells, no CPT, ATP luminescence, 48 h | Potency, µM (top dose mostly 46.2 µM), without a hit: at the highest dose activity change, negative = growth inhibition, hits mostly inhibitors | actives 15% (n = 420,000); further: potency means the concentration at half of the fitted maximal effect; nearly all actives have a fitted effect of over 55% in size
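Compound effects on proliferation are scored in DT40 Tdp1-/-;hTDP1 cells in the absence of CPT. ATP levels (CellTiter-Glo luminescence) are recorded after a ≥48 hr, 37 °C incubation.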
IL-1B inflam inh = qHTS for Inhibitors of Inflammasome Signaling: IL-1-beta AlphaLISA Primary Screen; activity change, % at 57.5 µM; actives 4.7% (n = 360,000); THP-1 LPS/ATP IL-1B secretion, AlphaLISA, 16 h; stronger effect = lower value; in the data active means activity change below about -50%; inconclusive means mostly about -30% to -49%
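Secreted IL-1B measured by AlphaLISA bead assay after 16 h compound exposure of THP-1 cells; compounds (final up to 57.5 uM) added 1 h before LPS (250 ng/mL) and ATP (1.25 mM) stimulation; lower signal means less secretion.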
The depositor's hits bear a star; u = inconclusive; x = no result shown; [ ] = remark or other dose. An excerpt weighted towards active compounds, which were near 19% of everything screened. Unless noted, the call rests on the fitted dose curve; in most records, active means well fitted curve in the direction sought with a large enough effect; inconclusive means small, poorly fitted or top-dose-only effect, or another doubt; inactive means no such curve, though single readings can be large; an effect the other way counts as inactive or inconclusive. Unless noted, on the % scale 0 is the no-effect control and ±100 the full control effect.

SMILES	DT40 TDP1 CPT	HT1080 IDH1KD tx	HT1080-NT tox	TDP1 cell noCPT	IL-1B inflam inh
CC(C)C[C@H](NC(=O)OC(C)(C)C)C(=O)N[C@@H](CO)[C@H](O)[C@@H]1C[C@@H]1C(=O)NC1CCCCC1	-13%	1%	-2%	-6%	-1
Cc1cccc2c1N(CCCOc1ccc(C(C)(C)C)cc1)C(=O)C2=O	u	-25%	-30%	18µM*	-1
COc1ccc(Cl)cc1NC(=O)CSC1=Nc2ccccc2C2=NC(CC(=O)NCc3cccs3)C(=O)N12 (stereo not given)	u	x	x	23µM*	x
CCc1ccc(-c2nn(CC(=O)NC3CCCCC3)c3c2cnc2ccc(OC)cc23)cc1	5.8µM*	x	x	5.8µM*	x
COc1ccccc1Cc1c(-c2ccc(OC)c(OC)c2)nc2ccc(Br)cn12	18µM*	18µM*	u	5.8µM*	-8
Cc1cc(NC(=O)COc2coc(CN3CCN(c4ccccc4F)CC3)cc2=O)no1	-3%	-4%	-6%	-13%	20
COc1ccc(F)cc1S(=O)(=O)Nc1cc2c3c(c1)CCN3C(=O)CC2	-9%	1%	-4%	-1%	26
N#Cc1nc(-c2ccc(OCc3ccc(Cl)cc3)cc2)oc1N1CCCC1	-18%	x	x	u	x
O=C(CCl)N(CCCNC(=O)C(F)(F)F)c1ccc([N+](=O)[O-])cc1	2.6µM*	7.3µM*	21µM*	6.5µM*	-101*
c1ccc(-n2cc(CN3CCC(N4CCOCC4)CC3)c(-c3ccc4c(c3)OCO4)n2)cc1	-3%	9%	0%	u	-66*
Cc1cc(NC(=O)NC2(C(F)(F)F)Oc3ccc(Cl)cc3O2)no1 (stereo not given)	18µM*	10µM*	u	18µM*	44
CCc1c(C)nc2ncnn2c1N1CCC(C(=O)Nc2ccccc2)CC1	u	-28%	-23%	16µM*	-3
C[C@H](c1ccccc1)N1C[C@H](COCc2ccccc2)Oc2cc(N3CC[C@@H](O)C3)ccc2S1(=O)=O	u	u	u	u	6
O=C(NCC(=O)N1CCN(C(c2ccccc2)c2ccccc2)CC1)c1ccc(Br)o1	u	-4%	-7%	u	-73*
Cc1cc(C(=O)NNc2ccc(F)cc2)no1	9%	5.2µM*	u	-8%	5
Cc1c(C(=O)O)[nH]c2c1C(=O)CC(c1ccc(C(C)(C)C)cc1)C2 (stereo not given)	3%	16%	17%	22%	12
CCN(CC)CC(O)COCCC12CC3CC(CC(C3)C1)C2 (stereo not given)	u	u	u	u	-2
Oc1cccc(-c2nc3ccccc3s2)c1	-29%	u	u	u	48
COC1=CCC2([N+](=O)[O-])CN(CCO)CC1([N+](=O)[O-])C2 (stereo not given)	4%	6%	15%	16%	18
Cc1ccc(SC2=C(Sc3ccc(C)cc3)C(=O)c3ccccc3C2=O)cc1	0.92µM*	-2%	3%	1µM*	-74*
CCOP(=O)(OCC)C(Nc1ccccc1)c1ccc2c(c1)OCO2 (stereo not given)	13µM*	5%	-8%	u	5
CN1CCN(Cc2nc3ccccc3c(=O)n2Cc2nc(-c3ccccc3F)cs2)CC1	16µM*	-24%	-13%	10µM*	u
CCc1sc(C(=O)NCc2ccccc2)cc1C	21µM*	-13%	-5%	13µM*	-21
CCOC(=O)CCC(NC(=O)c1ccc(Nc2nc3ccccc3nc2C(=O)OCC)cc1)C(=O)OCC (stereo not given)	10µM*	9%	8%	7.3µM*	-4
COCCNCc1cc(C)n(-c2cc(S(=O)(=O)N3CCOCC3)ccc2N2CCCC2)c1C	u	-8%	-2%	u	-25
SMILES	DT40 TDP1 CPT	HT1080 IDH1KD tx	HT1080-NT tox	TDP1 cell noCPT	IL-1B inflam inh
Cc1nn2c(NCc3ccccn3)c3c(nc2c1-c1ccccc1)CCC3	2.6µM*	-29%	-13%	4.6µM*	x
COc1ccc(Cl)cc1NC(=O)CN(C)C(=O)Cc1ccc(-c2ccccc2)cc1	-17%	-21%	3%[9.24 µM]	-8%	u
COc1ccc(NC(=O)c2ccc(S(=O)(=O)N(C)c3ccccc3)cc2)cc1S(=O)(=O)N1CCOCC1	23µM*	u	u	15µM*	34
CC(=O)Nc1ccc(/C(C)=N/NS(=O)(=O)c2ccccc2)cc1	5%	19%	10%	14%	14
CN(CC(=O)Nc1cccc(F)c1)C(=O)CCCNC(=O)c1ccc(Cl)cc1	-19%	-3%	-7%	-27%	27
Cc1nnc(SCC(=O)c2ccc(C(C)C)cc2)s1	u	-4%	-8%	u	15
COc1ccc(NC(=O)CSc2nnnn2C2CC2)cc1S(=O)(=O)N1CCOCC1	-3%	3%	-1%	14%	-1
O=C1CC(c2ccc(Cl)cc2)Oc2ccc(Cl)cc21 (stereo not given)	u	u	u	u	-87*
Cc1ccc(NC(=O)c2nc(S(C)(=O)=O)ncc2N(Cc2ccco2)Cc2cccs2)c(C)c1	u	x	x	21µM*	x
c1ccc(CNc2cccnc2)cc1	-6%	1%	-2%	-26%	-14
Oc1cccc2ccc(/C=C/c3cccs3)nc12	16µM*	11µM*	u	14µM*	-11
Cc1ccc(NC(=O)c2cc(S(=O)(=O)N3CCCc4ccccc43)ccc2F)cc1F	16µM*	x	x	6.5µM*	x
O=C(COc1ccccc1C(=O)NCc1ccccn1)Nc1ccc(Br)cc1	-23%	0%	-3%	u	-9
Cn1ccnc1SCC(=O)N(C1CCCCC1)C1CCCCC1	u	4%	1%	15µM*	-17
O=C(Cn1cnc2c(NCc3ccccc3)ncnc21)NCc1ccccc1	4.1µM*	6.5µM*	8.2µM*	2.9µM*	85
COc1cc(/C=C/c2cc(C(F)(F)F)[nH]c(=O)n2)cc(OC)c1OC	u	29µM*	u	u	-101*
O=C(OCC(=O)c1c[nH]c2ccccc12)c1ccco1	-18%	4%	0%	-21%	0
